Records with an inconclusive call do not appear. Calls of active or inactive are those of the source. Unless noted, the limit is not given here; nearly all actives have AC50 up to about 26 µM.
Experiments:
[1] = viability loss in pontine glioma line – cell-based, SU-DIPG-XVII, MIPE5.0, CellTiter-Glo, qHTS, dose response (AID 1347060); conditions: CellTiter-Glo ATP luminescence;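 as to AC50: cells exposed to compound for 48 hours before viability readout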
[2] = viability loss in pontine glioma line – cell-based, SU-DIPG-XIII, MIPE5.0, CellTiter-Glo, qHTS, dose response (AID 1347064; cut-off not given, nearly all actives have AC50 up to about 23 µM;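 as to AC50: cells exposed to compound for 48 hours before the viability read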); conditions: CellTiter-Glo ATP luminescence
[3] = viability loss in pontine glioma line – cell-based, SU-DIPG-XXV, MIPE5.0, CellTiter-Glo, qHTS, dose response (AID 1347065); conditions: CellTiter-Glo ATP luminescence;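 also: cells exposed to compound for 48 hours before ATP readout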
[4] = JHH-DIPG-1 glioma cell viability, MIPE5.0 library, CellTiter-Glo luminescence, qHTS (AID 1347067); conditions: JHH-DIPG-1 glioma viability, CellTiter-Glo ATP luminescence;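 also: cells exposed to compound for 48 hours before readout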
[5] = viability loss with induced miR-34 in A549 – imaging, A549 dox-inducible miR-34, nuclei and caspase counts, primary screen (AID 1347080;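 active = compounds whose cell count with miR-34 switched on is under 0.7 times the count with it off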); conditions: A549 miR-34 inducible, Hoechst nuclei count, 48 h
[6] = MELAS cybrid and Rieske KO viability enhancers – cell-based, MELAS cybrids, Rieske KO mouse fibroblasts, CellTiter-Glo, primary screen (AID 1508586;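 active = mean z-score across replicates of 1.96 or higher in either the MELAS or the Rieske mutant cell line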;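 also: z relative to plate mean and SD of compound and empty wells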); conditions: low glucose
[7] = growth inhibition of DIPG cells – cell-based, MIPE5.0 library, qHTS (AID 1347068; cut-off not given, nearly all actives have IC50 up to about 30 µM;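 as to IC50: cells exposed to compound for 48 hours before viability readout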); conditions: SU-DIPG-XXV viability
[8] = drug combination growth inhibition, ovarian cancer – cell-based, oncology-focused library, rucaparib conditional, profiling panel (AID 1508598;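 active = normalized viability below 100% at a tested concentration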); conditions: patient-derived ovarian cancer cells, CellTiter-Glo viability, 144 h, stronger effect = lower value
[9] = stronger effect = lower value, cell number ratio, induced over uninduced
[10] = measured here: relative caspase fold change +Dox/-Dox
[11] = measured here: total cells with miR-34 induction, stronger effect = lower value
[12] = measured here: total cells without miR-34 induction
[13] = MELAS cybrid survival, CellTiter-Glo 48 h, stronger effect = higher value
[14] = Rieske KO mouse fibroblast survival, CellTiter-Glo 72 h

Cc1c(NC(=O)OCC2COCCN2)cn2ncnc(Nc3ccc4c(cnn4Cc4cccc(F)c4)c3)c12 (configuration not stated)
0.875: fold change [5, 10]
4510: cell count [5, 11]
0.355: z-score [6, 14]
inactive: fold change [5, 9] 1.04 | z-score [6, 13] -0.264
active: AC50 [1] 18.6 µM | AC50 [2] 23.5 µM | AC50 [3] 23.5 µM | AC50 [4] 20.9 µM
4340: cell count [5, 12]

Cn1ncc(Cl)c1-c1cc(C(=O)N[C@H](CN)Cc2cccc(F)c2)sc1Cl
active: AC50 [1] 5.9 µM | AC50 [2] 2.95 µM | AC50 [3] 3.72 µM
inactive: outcome [7]

O=C1CC(c2c[nH]c3ccc(F)cc23)C(=O)N1 (configuration not stated)
inactive: outcome [1] | outcome [2] | outcome [3] | outcome [7]

COc1ncc(-c2ccc3c(Nc4cc(Oc5cc(F)cc(F)c5)cc(C(=O)O)c4)c(S(=O)(=O)NC4CC4)cnc3c2)c(OC)n1
inactive: outcome [1] | outcome [2] | outcome [3] | outcome [7]

O=C(c1ccc(NS(=O)(=O)c2cccc3cccnc23)cc1)N1CCN(CC2CC2)CC1
inactive: outcome [1] | outcome [2] | outcome [3] | outcome [7]

CCOC(=O)[C@@]1(CCCCCCOc2ccc(Cl)cc2)CO1
inactive: outcome [1] | outcome [2] | outcome [3] | outcome [7]

CC(C)(O)c1coc(S(=O)(=O)NC(=O)Nc2c3c(cc4c2CCC4)CCC3)c1
inactive: outcome [1] | outcome [2] | outcome [3] | outcome [7]

Cc1c(F)cccc1NC(=O)Nc1ccc(Cl)c(S(=O)(=O)[C@H]2CCCNC2)c1O
inactive: outcome [1] | outcome [2] | outcome [3] | outcome [7]

COc1cccc(OCCCN)c1-c1cc(Nc2cnc(C#N)cn2)n[nH]1
active: AC50 [1] 0.0332 µM | AC50 [2] 0.0742 µM | AC50 [3] 0.059 µM
inactive: outcome [7]

CC(=O)N1CCC(Nc2cc(C(=O)NC[C@H](O)CN3CCc4ccccc4C3)ncn2)CC1
inactive: outcome [1] | outcome [2] | outcome [3] | outcome [7]

Cc1cc(F)c(C(=O)Nc2cccc(-c3nncn3C(C)C)n2)cc1-n1cnc(C2CC2)c1
active: AC50 [1] 16.6 µM | AC50 [2] 18.6 µM | AC50 [3] 18.6 µM | IC50 [7] 18.6 µM

C=CC(=O)N1CC/C(=C\c2ccc(F)c([N+](=O)[O-])c2)C(=O)/C(=C/c2ccc(F)c([N+](=O)[O-])c2)C1
active: AC50 [1] 0.0742 µM | AC50 [2] 0.059 µM | AC50 [3] 0.0934 µM | IC50 [7] 0.186 µM

Cc1ccc(S(=O)(=O)Cc2nc(-c3ccc(C(=O)NCc4cccnc4)cc3)oc2C)cc1
inactive: fold change [5, 9] 0.957 | z-score [6, 13] -0.778
5320: cell count [5, 12]
5090: cell count [5, 11]
-0.8: z-score [6, 14]
active: AC50 [1] 0.0525 µM | AC50 [2] 0.0166 µM | AC50 [3] 0.0148 µM | AC50 [4] 0.0209 µM
0.598: fold change [5, 10]

C[C@H]1COCCN1c1cc(C2(S(=O)(=O)C3CC3)CC2)nc(-c2ccc(NC(=S)NCCO)cc2)n1
active: AC50 [1] 0.295 µM | AC50 [2] 0.332 µM | AC50 [3] 0.0263 µM | IC50 [7] 4.68 µM

CN1CCN(c2ccc(-c3cccc(CN4CCOCC4)c3)cc2NC(=O)c2c[nH]c(=O)cc2C(F)(F)F)CC1
inactive: outcome [1] | outcome [2] | outcome [3] | outcome [7]

Cc1ccc(-n2nc(C(C)(C)C)cc2NC(=O)NCc2cc(F)ccc2Oc2ccc3c(cnn3CCO)c2)cc1
active: AC50 [1] 10.5 µM | AC50 [2] 6.61 µM | AC50 [3] 5.25 µM | IC50 [7] 18.6 µM

Cc1nc2c(-c3cnc(N)nc3)nc(N3CCOCC3)nc2n1C(C)C
2430: cell count [5, 12]
1980: cell count [5, 11]
0.682: fold change [5, 10]
-0.403: z-score [6, 14]
inactive: fold change [5, 9] 0.815 | viability ([8]; at 0.000305 µM, OCI-C5x cells, with rucaparib 10 µM, 100% = cells with rucaparib alone) 117% | viability ([8]; at 0.000305 µM, OCI-C5x cells, without rucaparib) 112% | viability ([8]; at 0.000305 µM, OCI-P5x cells, with rucaparib 20 µM, 100% = cells with rucaparib alone) 108% | viability ([8]; at 0.000305 µM, OCI-P5x cells, without rucaparib) 109% | viability ([8]; at 0.00122 µM, OCI-C5x cells, with rucaparib 10 µM, 100% = cells with rucaparib alone) 120% | viability ([8]; at 0.00122 µM, OCI-C5x cells, without rucaparib) 120% | viability ([8]; at 0.00122 µM, OCI-P5x cells, without rucaparib) 109% | viability ([8]; at 0.00488 µM, OCI-C5x cells, with rucaparib 10 µM, 100% = cells with rucaparib alone) 120% | viability ([8]; at 0.00488 µM, OCI-C5x cells, without rucaparib) 116% | viability ([8]; at 0.00488 µM, OCI-P5x cells, without rucaparib) 113% | viability ([8]; at 0.0195 µM, OCI-C5x cells, with rucaparib 10 µM, 100% = cells with rucaparib alone) 111% | viability ([8]; at 0.0195 µM, OCI-C5x cells, without rucaparib) 114% | viability ([8]; at 0.0195 µM, OCI-P5x cells, without rucaparib) 108% | viability ([8]; at 0.0781 µM, OCI-C5x cells, without rucaparib) 116% | viability ([8]; at 0.313 µM, OCI-C5x cells, with rucaparib 10 µM, 100% = cells with rucaparib alone) 102% | viability ([8]; at 0.313 µM, OCI-C5x cells, without rucaparib) 103%
active: AC50 [1] 0.742 µM | AC50 [2] 1.05 µM | AC50 [3] 0.332 µM | AC50 [4] 0.742 µM | z-score [6, 13] 5.52 | viability ([8]; at 0.00122 µM, OCI-P5x cells, with rucaparib 20 µM, 100% = cells with rucaparib alone) 95.6% | viability ([8]; at 0.00488 µM, OCI-P5x cells, with rucaparib 20 µM, 100% = cells with rucaparib alone) 92.3% | viability ([8]; at 0.0195 µM, OCI-P5x cells, with rucaparib 20 µM, 100% = cells with rucaparib alone) 90.3% | viability ([8]; at 0.0781 µM, OCI-C5x cells, with rucaparib 10 µM, 100% = cells with rucaparib alone) 98.8% | viability ([8]; at 0.0781 µM, OCI-P5x cells, with rucaparib 20 µM, 100% = cells with rucaparib alone) 77.8% | viability ([8]; at 0.0781 µM, OCI-P5x cells, without rucaparib) 97.3% | viability ([8]; at 0.313 µM, OCI-P5x cells, with rucaparib 20 µM, 100% = cells with rucaparib alone) 68.3% | viability ([8]; at 0.313 µM, OCI-P5x cells, without rucaparib) 76.9% | viability ([8]; at 1.25 µM, OCI-C5x cells, with rucaparib 10 µM, 100% = cells with rucaparib alone) 69.8% | viability ([8]; at 1.25 µM, OCI-C5x cells, without rucaparib) 54.3% | viability ([8]; at 1.25 µM, OCI-P5x cells, with rucaparib 20 µM, 100% = cells with rucaparib alone) 37.6% | viability ([8]; at 1.25 µM, OCI-P5x cells, without rucaparib) 34.8% | viability ([8]; at 5 µM, OCI-C5x cells, with rucaparib 10 µM, 100% = cells with rucaparib alone) 34.3% | viability ([8]; at 5 µM, OCI-C5x cells, without rucaparib) 32.9% | viability ([8]; at 5 µM, OCI-P5x cells, with rucaparib 20 µM, 100% = cells with rucaparib alone) 13.7% | viability ([8]; at 5 µM, OCI-P5x cells, without rucaparib) 14.6%

OC[C@H]1O[C@@H](S[C@@H]2O[C@H](CO)[C@H](O)[C@H](n3cc(-c4cccc(F)c4)nn3)[C@H]2O)[C@H](O)[C@@H](n2cc(-c3cccc(F)c3)nn2)[C@H]1O
inactive: outcome [1] | outcome [2] | outcome [3] | outcome [7]
